Article PMC7819943, “Rice protein-binding microarrays: a tool to detect cis-acting elements near promoter regions in rice”
Over roughly 68,000 sequences, “fluorescence intensity (a.u.)” has its median near 9,100; the highest 2% begin near 16,000. The sample holds the highest values, similar sequences and a random draw of the others, so the mix is not that of the screen.

What follows are sequences tested against OsWRKY34 (Oryza sativa, UniProt Q0JBA9 1-250) (assay: protein-binding microarray (RPBM); PBS, 2% BSA, 51.3 ng/ul salmon testes DNA, 50 uM zinc acetate, 200 nM TF, 25 C, 1 h; high values mean tight binding). Conditions: protein: recombinant; tags: N-terminal polyhistidine and DsRed monomer fusion (pET32a); label: CyDye5-dUTP incorporated in the synthesized complementary strand; 3' TTTTT single-stranded linker to array surface; dsDNA, one strand shown.
Sequence of OsWRKY34 (Q0JBA9 entry or part of it): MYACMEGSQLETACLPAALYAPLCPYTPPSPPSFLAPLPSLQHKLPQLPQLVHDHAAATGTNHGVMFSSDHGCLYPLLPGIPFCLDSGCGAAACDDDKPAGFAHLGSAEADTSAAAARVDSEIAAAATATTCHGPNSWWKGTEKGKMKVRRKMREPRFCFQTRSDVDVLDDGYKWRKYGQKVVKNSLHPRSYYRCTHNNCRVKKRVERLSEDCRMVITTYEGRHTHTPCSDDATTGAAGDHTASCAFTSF
Method in brief: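 Binding signal is reported as fluorescence intensity per feature (arbitrary units) from an Axon 4000B scanner. Incubation used 200 nM of each Ni–NTA-purified, N-terminally polyhistidine- and DsRed-fused transcription factor from E. coli BL21-CodonPlus on a double-stranded custom Agilent array for 1 h at 25 °C, with 50 µM zinc acetate in the buffer, followed by washing.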

Sequence	binding signal
CAAACGTTGGAAAAAAGTCAACGGCGTCATATATTTTAATCGGAGTCACCTAGTGCAG	15800 fluorescence intensity (a.u.)
TGGCTCCTTTTAAGTTATTCTTCCCAAACAGACATGATTTCGGAGTCACCTAGTGCAG	8660 fluorescence intensity (a.u.)
ATCACGTCGCCTCGTTTCTTGCCTCGCCGCTCGTTGCTCGCGGAGTCACCTAGTGCAG	12200 fluorescence intensity (a.u.)
AAGGTTCGTTTCATTTTTTTTTACTTAATTAACTATTCCTCGGAGTCACCTAGTGCAG	8740 fluorescence intensity (a.u.)
AGGGCGGTGGGGCGGCAAGGGACCAGATGGTGGGGCGGCACGGAGTCACCTAGTGCAG	11100 fluorescence intensity (a.u.)
TCTATTGGGGCGGGGTGTGGTAAGGAAATTACAGTTTGCACGGAGTCACCTAGTGCAG	17700 fluorescence intensity (a.u.)
CGTTCATTCCGCATCCAATGGCAGCACTGGTTCCTAGCTTCGGAGTCACCTAGTGCAG	8110 fluorescence intensity (a.u.)
CAATTCACGCCACCCGCTCCGCCTCTCGCCGCCTCGACCGCGGAGTCACCTAGTGCAG	11000 fluorescence intensity (a.u.)
AACCCATTTTCTGCTCTGCTCTTGCTTTGCTTTGCATTTCCGGAGTCACCTAGTGCAG	14000 fluorescence intensity (a.u.)
CTAGCTTCGCCATCCACATTCTTCTTGCTTCTTGCTCCTCCGGAGTCACCTAGTGCAG	12700 fluorescence intensity (a.u.)
ATTATTTTTGGTTGTTCTATTTATTTTCTTAAAATAATTCCGGAGTCACCTAGTGCAG	11300 fluorescence intensity (a.u.)
GGTGGTTGGGTACTTGGGTTGGGTTTGGGTTTTTAGGTTTCGGAGTCACCTAGTGCAG	29100 fluorescence intensity (a.u.)
AGGTGGGGAGCGGCGGACTCGCGGTTGGGTTTGTGTGGTTCGGAGTCACCTAGTGCAG	14200 fluorescence intensity (a.u.)
CGTCGATCTCTATCTCTCTCTCTCGCTTGTTCTTCTTCACCGGAGTCACCTAGTGCAG	15200 fluorescence intensity (a.u.)
GTAATTTAATGTTCATTATGGTGTTTCTTAATTGTTTTTTCGGAGTCACCTAGTGCAG	9320 fluorescence intensity (a.u.)
TGCTTTGGTTGTCTTCTTTATCTAGAAGGCTTTGATTGCTCGGAGTCACCTAGTGCAG	9520 fluorescence intensity (a.u.)
GCGCAAACGCTCGAATTTTTGGTTTTGATCCATATGCATACGGAGTCACCTAGTGCAG	8580 fluorescence intensity (a.u.)
AGTGTCTTTGACTTTTTGTTTGTAACGTTTGACCATTCGTCGGAGTCACCTAGTGCAG	21900 fluorescence intensity (a.u.)
ATCTCGGTCTCTCACAAGACACACAGCTAATTAGCTCTATCGGAGTCACCTAGTGCAG	8470 fluorescence intensity (a.u.)
CTACAGCCTCACACCGTCTCTCCTGCACCAGTTCCACGGACGGAGTCACCTAGTGCAG	9510 fluorescence intensity (a.u.)
TTCACAATGTAAGCCATTCTAGCATTTTCCATATTTATATCGGAGTCACCTAGTGCAG	8240 fluorescence intensity (a.u.)

Sequence	binding signal
TGTGCTAAAAAAGTCAACGGTGTCAAATATTTCGAAACGGCGGAGTCACCTAGTGCAG	14700 fluorescence intensity (a.u.)
GTGTGTTATTTTCTTCCACTCTTTAGTTTTCACTTTTTGACGGAGTCACCTAGTGCAG	9240 fluorescence intensity (a.u.)
TCGTCATCATCCTCGCCGCCATCGCCATCGCCATTGCCTACGGAGTCACCTAGTGCAG	9180 fluorescence intensity (a.u.)
AACCCTAGCTCTTCACAGCTTCCATGGCTCTTCTCTCTCTCGGAGTCACCTAGTGCAG	12500 fluorescence intensity (a.u.)
GTCACCCTTCACCACGGCCATCTTCTCCTCGCTCGCCGTCCGGAGTCACCTAGTGCAG	11200 fluorescence intensity (a.u.)
TGACTTTTTTAAATATGTTTGACCGTTCGTCTTATTGAAACGGAGTCACCTAGTGCAG	8190 fluorescence intensity (a.u.)
TCACACGTTTCATTGACGTTTCCTAGCATCCGACCTCTCTCGGAGTCACCTAGTGCAG	9620 fluorescence intensity (a.u.)
AGGAGATGCGGTAGTTTTTTTGGTACTGCGTGCGGTGGGGCGGAGTCACCTAGTGCAG	8400 fluorescence intensity (a.u.)
GAATTTTTTTTTCGTTTTTTTCAATTCGTTATTCTTTTCTCGGAGTCACCTAGTGCAG	12300 fluorescence intensity (a.u.)
ATGTTTTAATTTTGGGCTTCTTTTTGTTTTGGGCTTTTATCGGAGTCACCTAGTGCAG	24300 fluorescence intensity (a.u.)
TGTGGTGCGTCTCCTCGTGCAGTTTTTGCCCTTGATTTGACGGAGTCACCTAGTGCAG	11800 fluorescence intensity (a.u.)
AGGTGGTTGGTGAGGTTTGCTTTGCACGATCGAGTGAGGACGGAGTCACCTAGTGCAG	10500 fluorescence intensity (a.u.)
TTTGTCACGCGAATACTGTATTGTAGGGTGGGGTTCACTGCGGAGTCACCTAGTGCAG	12100 fluorescence intensity (a.u.)
GGTGGGCTATAAATATAGTTGGGGAGGGGAGGGAAGACCCCGGAGTCACCTAGTGCAG	16700 fluorescence intensity (a.u.)
TTCGTTTCTGGCTTTTTCGTCGTGTTCCGATTTCAATCTCCGGAGTCACCTAGTGCAG	12700 fluorescence intensity (a.u.)
ATGGTGGGTCTTTTGCTTCTATCTTCTTCTATGCATGAAACGGAGTCACCTAGTGCAG	10400 fluorescence intensity (a.u.)
CGGGTTCAATATATTGTTTTTTTTAAGACTGGTTCAATATCGGAGTCACCTAGTGCAG	8880 fluorescence intensity (a.u.)
AGGGATGGTTGGACTTATTTCTTTCGCGTTTTCCTTGGGTCGGAGTCACCTAGTGCAG	10900 fluorescence intensity (a.u.)
TATTCTTTCTCACGTAACGATTTTTTTTCATCATTAAGTTCGGAGTCACCTAGTGCAG	8230 fluorescence intensity (a.u.)
GTTTACCATTGCATTCCCCGGTCCACGTGCATCAGTGCATCGGAGTCACCTAGTGCAG	9610 fluorescence intensity (a.u.)
TATTTTTGACTTTGGTCAAAGTCAAACTGTTTTAAGTTTGCGGAGTCACCTAGTGCAG	17900 fluorescence intensity (a.u.)

Sequence	binding signal
TTCGGGGTGTTCGTCAAAAATGTGGGGAGGAGGCATGGATCGGAGTCACCTAGTGCAG	13100 fluorescence intensity (a.u.)
ACATGTGGGGCCTATTTATTTCTTTTTTTTTAAAAAAAAACGGAGTCACCTAGTGCAG	8480 fluorescence intensity (a.u.)
GTGTTTGGTTGGGTAATTTTGCAGGTGTTGCTCGTCAATTCGGAGTCACCTAGTGCAG	10200 fluorescence intensity (a.u.)
AAATTTGTATAGACGTTTGCTTTTAACTTAGTCCTAAATTCGGAGTCACCTAGTGCAG	9130 fluorescence intensity (a.u.)
TATTGGGTGCTTTTGTCCTCAGGTGTGGTATATAGGTACCCGGAGTCACCTAGTGCAG	8060 fluorescence intensity (a.u.)
CTTCTTCTTCTTCTTCTTCTTGGTCCGGAGAGAGTAGAGACGGAGTCACCTAGTGCAG	8090 fluorescence intensity (a.u.)
GGACATTTGGAACTGATTACTCCTACTACTCTAGTGAAAACGGAGTCACCTAGTGCAG	8400 fluorescence intensity (a.u.)
CCGTTTCCTTTGCTGGTTGTGTTTTGTGCTTGCATTCATGCGGAGTCACCTAGTGCAG	12400 fluorescence intensity (a.u.)
CTCATTGTTGTTGTGTTGTTGCGTTTGGTTTGGTGTGCTCCGGAGTCACCTAGTGCAG	8510 fluorescence intensity (a.u.)
GTATCGCCAAGGAGGAGAGGGGAGAGGGGTGGAAGAGGAACGGAGTCACCTAGTGCAG	11900 fluorescence intensity (a.u.)
TTATGCATCGATATATACCACATGTCAACCGATGAATTCACGGAGTCACCTAGTGCAG	9490 fluorescence intensity (a.u.)
TCGCTAGTAGCTGTTGCTGCCTCTCCACCGCGTCCCTCTCCGGAGTCACCTAGTGCAG	11000 fluorescence intensity (a.u.)
ACACCGTTGACTTTTTAGTACGTATTTGACCATTCGTCTTCGGAGTCACCTAGTGCAG	36700 fluorescence intensity (a.u.)
GAAATGTGGGAGGGGTTTTCTTACAAATGTTATATAGACACGGAGTCACCTAGTGCAG	13900 fluorescence intensity (a.u.)
GCTTTTCTTCCTCGACAAGGCCGCCTGCACCACCGTCTCCCGGAGTCACCTAGTGCAG	10500 fluorescence intensity (a.u.)
GGTGTTAGCTTTAGGTTTTGGTGTTTGGTTGGGTAATTTTCGGAGTCACCTAGTGCAG	17300 fluorescence intensity (a.u.)
GAGAACCTAATTGTGAGGCTCCTAGTTACACGACAAATCACGGAGTCACCTAGTGCAG	56300 fluorescence intensity (a.u.)
AGGCAACACATACAATGTATCACCTCTAACACACAAATACCGGAGTCACCTAGTGCAG	8410 fluorescence intensity (a.u.)
TACCGCCTGAAATCCAACATTATTATGCACTGTAATTTACCGGAGTCACCTAGTGCAG	8170 fluorescence intensity (a.u.)
GCTGTCGTCCCTGCTGTTCTTGGTGTGCTTCTTCACTGTCCGGAGTCACCTAGTGCAG	13600 fluorescence intensity (a.u.)
GCACCAAGGCCAATACTTGTCCGGATCACCAAGGACACCTCGGAGTCACCTAGTGCAG	8020 fluorescence intensity (a.u.)

Sequence	binding signal
ATATTTGACGCCGTTGACTTTTTTAAACATGTTTGACCGTCGGAGTCACCTAGTGCAG	44400 fluorescence intensity (a.u.)
ATTTTGAGTTTTTACTTGTAACGTTTGACCACTTGTCTTACGGAGTCACCTAGTGCAG	8620 fluorescence intensity (a.u.)
GGTGTTGGGTGTTTGTTCGTTGGTTCCGCTGCTGCTGTTGCGGAGTCACCTAGTGCAG	8180 fluorescence intensity (a.u.)
GGTGTGTGCTGGCTATTTGTCAAAGATTATGTGGGTTTTTCGGAGTCACCTAGTGCAG	10400 fluorescence intensity (a.u.)
TATGATATGTGTGCCTCAGTTGTTGTGCTTGCTGATGTGTCGGAGTCACCTAGTGCAG	9730 fluorescence intensity (a.u.)
TAAGATAAACGGTCAAACATTTGCTAAAAAGTCAACGGTGCGGAGTCACCTAGTGCAG	17300 fluorescence intensity (a.u.)
AGTTCTTGGAGTCACATGGTTGGTGGTGGTGTGGGCAGTTCGGAGTCACCTAGTGCAG	14200 fluorescence intensity (a.u.)
TTGTCAGTTTTCTCTAAACCACAGTAATTAGTCAGTTTCACGGAGTCACCTAGTGCAG	8420 fluorescence intensity (a.u.)
CCCAGTTTTATTTCTGCAGTTCATTTTATGAGAGCATTCTCGGAGTCACCTAGTGCAG	8120 fluorescence intensity (a.u.)
TTTATGTAATGCCTTAAGATCACACATTGACTTATTTTTGCGGAGTCACCTAGTGCAG	8050 fluorescence intensity (a.u.)
TCTTTATTTACCTTTTTTTGAGTCGGACTTCTTTTTCTTTCGGAGTCACCTAGTGCAG	8240 fluorescence intensity (a.u.)
TATTTGATCCCGTTTTTTAAAATCGAGCTTACCGTTTGACCGGAGTCACCTAGTGCAG	10500 fluorescence intensity (a.u.)
CTCCTCATCCTCATCGTCGCCGCCGCCCACGTCGTCTCGCCGGAGTCACCTAGTGCAG	9110 fluorescence intensity (a.u.)
CATTATTAAAATATATATGTGTTACATTCGGTATTATATTCGGAGTCACCTAGTGCAG	8650 fluorescence intensity (a.u.)
AATAATAAGAACGGTCAAACATATGCTAAAAAGTCAACGGCGGAGTCACCTAGTGCAG	11500 fluorescence intensity (a.u.)
TGATTGTGTTTGTAGACTTGGTTGGTATTGTTGAACGGATCGGAGTCACCTAGTGCAG	11800 fluorescence intensity (a.u.)
GAGTGGGTGTGGGTTTTCTAGTGGGCAGATTTAGTTTTAACGGAGTCACCTAGTGCAG	17200 fluorescence intensity (a.u.)
AATATAGTTGCTGATGCGCTGTCCAGGATGCCTGTTATACCGGAGTCACCTAGTGCAG	9400 fluorescence intensity (a.u.)
CACACGCTACCCCGACTCGTCGCCTTCGCCTTGCTCGTCTCGGAGTCACCTAGTGCAG	18000 fluorescence intensity (a.u.)
ACCTCGTACCTCGCCGCTGTTCCGTTCCGTGCTCTGTGTCCGGAGTCACCTAGTGCAG	18700 fluorescence intensity (a.u.)
GCTTCTTCCGTTGCAATTCCATTCTCCTCTCTCTCCTGCTCGGAGTCACCTAGTGCAG	11400 fluorescence intensity (a.u.)
